Values joined by “and” are separate entries in the source; they are usually repeats but may differ in a detail not shown here. Identical values can stand only once. Inconclusive results are not listed. Some compounds were tested as several samples or in several runs, with calls that do not always agree. Active and inactive are the calls of the source. Unless noted, calls follow the shape of the dose curve; as a rule, active = well fitted curve in the direction sought with a large enough effect in the repeat runs; inconclusive = weak or mixed curves; inactive = no such curve, though single readings can be large; an effect the other way counts as inactive or inconclusive.
Columns and labels:
[1] = qHTS assay to identify small molecule antagonists of the glucocorticoid receptor (GR) signaling pathway - cell viability counter screen (AID 720693); also: nearly all actives have a fitted effect of over 55% in size
[2] = qHTS assay for identifying genotoxic compounds that show differential cytotoxicity against isogenic chicken DT40 cell lines with known DNA damage response pathways - wild type cell line (AID 743012); also: nearly all actives have a fitted effect of over 60% in size; also: potency is read from the fitted curve at half-maximal effect
Procedure, shortened: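 Quantitative HTS on parental DT40 cells: 40 h compound treatment at 37 C/5% CO2, with viability then determined by CellTiter-Glo luminescence. Values serve as the DNA repair-proficient reference for differential cytotoxicity.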

[3] = qHTS assay for identifying genotoxic compounds that show differential cytotoxicity against isogenic chicken DT40 cell lines with known DNA damage response pathways - Rev3 mutant cell line (AID 743014); also: nearly all actives have a fitted effect of over 55% in size; also: potency is read from the fitted curve at half-maximal effect
[4] = qHTS assay for identifying genotoxic compounds that show differential cytotoxicity against isogenic chicken DT40 cell lines with known DNA damage response pathways - Rad54/Ku70 mutant cell line (AID 743015); also: nearly all actives have a fitted effect of over 60% in size; also: potency is read from the fitted curve at half-maximal effect
[5] = qHTS assay to identify small molecule antagonists of the androgen receptor (AR) signaling pathway - cell viability counter screen (AID 743033; also: nearly all actives have a fitted effect of over 45% in size)
[6] = qHTS assay to identify small molecule antagonists of the androgen receptor (AR) signaling pathway using the MDA cell line - cell viability counter screen (AID 743041; also: nearly all actives have a fitted effect of over 45% in size)
Procedure, shortened: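 Same-well cytotoxicity was assessed by CellTiter-Fluor in MDA-kb2 AR-luc cells after 16 h of compound treatment under R1881 agonism.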

[7] = qHTS assay to identify small molecule antagonists of the thyroid receptor (TR) signaling pathway - cell viability counter screen (AID 743064); also: nearly all actives have a fitted effect of over 50% in size; also: potency is read from the fitted curve at half-maximal effect
Procedure, shortened: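 CellTiter-Fluor readout, 30 min at 37 °C/5% CO2, following 23.5 h incubation of GH3.TRE-Luc cells with test compound and 1 nM T3 (final).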

[8] = qHTS assay to identify small molecule antagonists of the thyroid receptor (TR) signaling pathway (AID 743065); also: nearly all actives have a fitted effect of over 55% in size; also: potency is read from the fitted curve at half-maximal effect
Procedure, shortened: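 GH3.TRE-Luc rat pituitary cells (two TREs driving luciferase) were dosed with compound, then stimulated with 1 nM T3 (final) for 23.5 h at 37 C. ONE-Glo luminescence was the read-out, with CellTiter-Fluor fluorescence as the cytotoxicity counter-screen.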

[9] = system: thyroid hormone receptor (rat, GH3 cells); assay: qHTS assay to identify small molecule agonists of the thyroid receptor (TR) signaling pathway (AID 743066; calls by dose curve)
[10] = biological target: Estrogen receptor (Homo sapiens) (UniProt P03372); assay: qHTS assay to identify small molecule antagonists of the estrogen receptor alpha (ER-alpha) signaling pathway (AID 743069; active = well fitted curve in the direction sought with a large enough effect in the signal ratio in the repeat runs, not every such curve was filed as active; the % refers to the signal ratio)
Procedure, shortened: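 Reporter cells (ER-alpha-bla, HEK293 background) are conditioned overnight in stripped-serum medium (2% charcoal-stripped FBS). Compound and 17beta-estradiol exposure runs 18 hr at 37C, 5% CO2.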

[11] = qHTS assay to identify small molecule antagonists of the estrogen receptor alpha (ER-alpha) signaling pathway - cell viability counter screen (AID 743074; calls by dose curve;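 also: HEK293 cells carrying ER-alpha-UAS-bla reporter stimulated with 17beta-estradiol; nearly all actives have a fitted effect of over 45% in size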)
[12] = biological target: Estrogen receptor (Homo sapiens) (UniProt P03372); assay: qHTS assay to identify small molecule agonists of the estrogen receptor alpha (ER-alpha) signaling pathway (AID 743075; calls by dose curve;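 also: HEK293 GripTite cells with ER-alpha and UAS-driven beta-lactamase reporter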)
[13] = biological target: Estrogen receptor (Homo sapiens) (UniProt P03372); assay: qHTS assay to identify small molecule agonists of the estrogen receptor alpha (ER-alpha) signaling pathway using the BG1 cell line (AID 743079); also: nearly all actives have a fitted effect of over 20% in size; also: potency is read from the fitted curve at half-maximal effect
[14] = qHTS assay to identify small molecule antagonists of the estrogen receptor alpha (ER-alpha) signaling pathway using the BG1 cell line (AID 743080; calls by dose curve;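 also: BG1 cells stimulated with 17beta-estradiol alongside compound; series mostly up to about 70 µM; nearly all actives have a fitted effect of over 25% in size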)
Procedure, shortened: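 BG1Luc4E2, endogenous ER-alpha, 4xERE-luc; 5 d charcoal-stripped FBS, phenol red free; 24 h plating; cpd + 17beta-estradiol 21.5 h, 37 C/5% CO2; CellTiter-Fluor viability 30 min, then ONE-Glo luciferase 30 min RT.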

[15] = qHTS assay to identify small molecule antagonists of the estrogen receptor alpha (ER-alpha) signaling pathway using the BG1 cell line - cell viability counter screen (AID 743081);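 also: compound given together with 17beta-estradiol as the ER stimulus; series mostly up to about 70 µM; nearly all actives have a fitted effect of over 45% in size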
[16] = biological target: Aromatase (Homo sapiens) (UniProt P11511); assay: qHTS assay to identify aromatase inhibitors (AID 743083); also: series mostly up to about 70 µM; nearly all actives have a fitted effect of over 55% in size
[17] = biological target: Androgen receptor (Homo sapiens) (UniProt P10275); assay: qHTS assay to identify small molecule antagonists of the androgen receptor (AR) signaling pathway (AID 743035; active = well fitted inhibition curve with a large enough effect in the signal ratio in the repeat runs, not every such curve was filed as active; the % refers to the signal ratio)
Procedure, shortened: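 Cell line: GeneBLAzer AR-UAS-bla GripTite (HEK293). Stimulus: R1881 added after compound. Exposure: 16 h, 37C, 5% CO2. Readout: LiveBLAzer B/G FRET fluorescence after 2 h at room temperature.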

[18] = biological target: Androgen receptor (Homo sapiens) (UniProt P10275); assay: qHTS assay to identify small molecule agonists of the androgen receptor (AR) signaling pathway (AID 743036; active = well fitted activation curve with a large enough effect in the signal ratio in the repeat runs, with a control signal flat, not every such curve was filed as active; the % refers to the signal ratio)
Procedure, shortened: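 Following a 4 h settling period, AR-UAS-bla HEK293 cells were dosed with compounds for 16 h at 37C. A 2 h room-temperature incubation with LiveBLAzer B/G FRET substrate preceded the fluorescence measurement.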

[19] = biological target: Androgen receptor (Homo sapiens) (UniProt P10275); assay: qHTS assay to identify small molecule agonists of the androgen receptor (AR) signaling pathway using the MDA cell line (AID 743040; also: nearly all actives have a fitted effect of over 20% in size)
Procedure, shortened: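 Human breast carcinoma MDA-kb2 reporter cells (MMTV-luc, AR/GR elements) were treated for 16 h at 37C in 0% CO2 following a 5 h settling period. Signal was quantified by ONE-Glo luminescence.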

[20] = biological target: Androgen receptor (Homo sapiens) (UniProt P10275); assay: qHTS assay to identify small molecule antagonists of the androgen receptor (AR) signaling pathway using the MDA cell line (AID 743042; also: nearly all actives have a fitted effect of over 55% in size)
Procedure, shortened: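 MDA-kb2 breast carcinoma cells carrying MMTV-luciferase (AR/GR responsive) were co-treated with compounds and the agonist R1881 for 16 h at 37C. Inhibition read as ONE-Glo luminescence; CellTiter-Fluor fluorescence measured in parallel for cytotoxicity.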

Measured: Potency

Androgen receptor (Homo sapiens), sequence (P10275 whole entry, looked up): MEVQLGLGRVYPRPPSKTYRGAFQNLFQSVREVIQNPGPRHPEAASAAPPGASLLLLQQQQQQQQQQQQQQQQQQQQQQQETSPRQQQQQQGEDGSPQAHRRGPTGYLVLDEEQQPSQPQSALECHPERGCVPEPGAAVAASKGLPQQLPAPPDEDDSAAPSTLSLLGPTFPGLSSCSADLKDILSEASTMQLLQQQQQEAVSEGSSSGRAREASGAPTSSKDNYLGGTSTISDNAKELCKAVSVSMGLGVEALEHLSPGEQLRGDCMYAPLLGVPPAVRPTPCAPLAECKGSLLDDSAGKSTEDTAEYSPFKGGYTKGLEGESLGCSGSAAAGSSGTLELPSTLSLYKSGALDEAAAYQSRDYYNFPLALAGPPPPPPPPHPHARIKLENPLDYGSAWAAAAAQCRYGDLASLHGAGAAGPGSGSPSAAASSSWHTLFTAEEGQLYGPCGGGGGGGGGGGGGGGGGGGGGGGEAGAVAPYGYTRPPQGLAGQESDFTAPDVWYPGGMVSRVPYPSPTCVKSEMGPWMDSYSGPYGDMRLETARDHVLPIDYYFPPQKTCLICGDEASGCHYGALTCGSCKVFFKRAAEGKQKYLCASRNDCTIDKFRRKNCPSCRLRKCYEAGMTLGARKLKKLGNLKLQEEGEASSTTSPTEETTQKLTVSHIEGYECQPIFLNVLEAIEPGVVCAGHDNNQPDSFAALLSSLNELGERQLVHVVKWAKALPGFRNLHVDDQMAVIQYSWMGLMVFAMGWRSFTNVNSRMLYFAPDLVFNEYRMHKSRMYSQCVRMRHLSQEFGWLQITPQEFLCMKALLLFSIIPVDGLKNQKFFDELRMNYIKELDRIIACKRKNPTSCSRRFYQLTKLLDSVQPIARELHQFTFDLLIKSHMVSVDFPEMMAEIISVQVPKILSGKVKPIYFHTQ
Aromatase (Homo sapiens), sequence (P11511 whole entry, looked up): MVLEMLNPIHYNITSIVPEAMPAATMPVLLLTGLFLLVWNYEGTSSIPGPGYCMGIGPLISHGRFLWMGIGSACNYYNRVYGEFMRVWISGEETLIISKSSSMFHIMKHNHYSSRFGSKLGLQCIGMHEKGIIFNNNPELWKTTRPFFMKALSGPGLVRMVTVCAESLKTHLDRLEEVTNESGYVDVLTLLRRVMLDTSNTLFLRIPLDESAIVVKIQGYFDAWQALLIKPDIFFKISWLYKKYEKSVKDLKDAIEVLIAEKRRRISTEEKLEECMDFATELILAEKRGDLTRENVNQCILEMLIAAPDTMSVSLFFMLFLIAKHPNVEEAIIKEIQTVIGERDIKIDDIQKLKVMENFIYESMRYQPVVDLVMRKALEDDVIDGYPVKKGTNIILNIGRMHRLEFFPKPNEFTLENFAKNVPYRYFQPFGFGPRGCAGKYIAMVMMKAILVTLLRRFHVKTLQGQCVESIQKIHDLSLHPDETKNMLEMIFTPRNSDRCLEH
Estrogen receptor (Homo sapiens), sequence (P03372 whole entry, looked up): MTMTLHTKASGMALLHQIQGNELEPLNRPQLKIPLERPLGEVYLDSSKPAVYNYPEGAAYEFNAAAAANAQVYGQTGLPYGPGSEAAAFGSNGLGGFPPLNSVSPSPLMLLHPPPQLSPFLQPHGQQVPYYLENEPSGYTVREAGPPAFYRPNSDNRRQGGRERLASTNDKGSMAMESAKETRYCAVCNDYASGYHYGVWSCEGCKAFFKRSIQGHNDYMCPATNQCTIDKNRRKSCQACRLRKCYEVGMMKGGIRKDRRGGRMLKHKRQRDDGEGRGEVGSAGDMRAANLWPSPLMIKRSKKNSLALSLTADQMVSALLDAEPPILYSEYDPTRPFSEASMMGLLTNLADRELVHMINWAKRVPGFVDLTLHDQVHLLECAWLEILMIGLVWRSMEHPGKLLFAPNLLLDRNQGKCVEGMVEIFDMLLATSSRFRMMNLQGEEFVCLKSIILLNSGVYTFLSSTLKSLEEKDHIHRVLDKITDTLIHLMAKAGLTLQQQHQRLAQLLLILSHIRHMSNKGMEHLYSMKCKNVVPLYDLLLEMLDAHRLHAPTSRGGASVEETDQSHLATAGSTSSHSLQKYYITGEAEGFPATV

C=CCc1cc(OC)c(O)c(C(=O)NCCO)c1
not listed: [17] | [18] | [19] | [20]
inactive: all other assays above

Oc1ccccc1F
not listed: [17] | [18] | [19] | [20]
inactive: all other assays above

Cc1ncc(CO)c(CN)c1O
not listed: [13]
inactive: all other assays above

CC1=C(CC(=O)O)c2cc(F)ccc2/C1=C\c1ccc(S(C)(=O)=O)cc1
not listed: [18]
inactive: all other assays above

CC(C)(CO)[C@@H](O)C(=O)NCCC(=O)O
not listed: [17] | [18] | [19] | [20]
inactive: all other assays above

OCC(CBr)(CBr)CBr
not listed: [16] | [17] | [18] | [19] | [20]
inactive: all other assays above

Cn1cnc2c(F)c(Nc3ccc(Br)cc3Cl)c(C(=O)NOCCO)cc21
not listed: [7] | [8] | [10] | [12] | [13] | [14] | [20]
inactive: all other assays above

CCc1cc(Cl)c(OC)c(C(=O)NC[C@@H]2CCCN2CC)c1O
10.6 µM (active) and inactive: [13]
active: [2] 5.96 µM and 8.04 µM and 6.68 µM | [3] 7.5 µM and 9.02 µM and 9.44 µM | [4] 11.9 µM and 10.1 µM | [7] 23.7 µM and 7.5 µM | [8] 23.7 µM and 11.4 µM and 11.9 µM
not listed: [17] | [18] | [19] | [20]
inactive: all other assays above
